In PubChem BioAssay (NCI):
This is part of a sample that, as a whole, favours compounds with a hit. Of some 83,000 tested, about 20% had one in any assay.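 Values shown are percent growth following 48 h exposure of cells in 96-well plates to a single concentration of compound; below 10 was considered active.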 A number with no mark means an inactive call. Calls of active or inactive are those of the source.

These compounds were tested on NCI-H522 lung (assay: NCI-60 one-dose screen, 48 h (100 = growth as untreated, 0 = no growth, -100 = all killed)). Conditions: 10 µM.
Method: Growth inhibition of the NCI-H522 human Non-Small Cell Lung tumor cell line is measured as a screen for anti-cancer activity. Cells are grown in 96 well plates and exposed to the test compound for 48 hours. Compounds are tested at a single concentration, which is 10^-5 M for most compounds. The reported endpoint is percent growth (GI% or GIPRCNT), where numbers from 0 - 100% represent growth inhibition, and numbers from -100% - 0 represent cell death. For example, a value of 40 represents 60% growth inhibition. A value of 0 means no net growth occurred over the course of the experiment. A value of -40 indicates 40% of cells at the beginning of the experiment died by the end of the experiment. A value of -100 means all cells are dead at the end of the experiment.
NCI-60 Human Tumor Cell Lines Screen was performed using the standard one-dose NCI protocol, which is described in more detail at https://dtp.cancer.gov/discovery_development/nci-60/default.htm.
Compounds with GIPRCNT values below 10 were considered active. Activity score was based on GIPRCNT using the following formula: […]
Score is 0 for GIPRCNT values of 100 or above, 50 for GIPRCNT values of 0, and 100 for GIPRCNT values of -100.
In the case of `Cc1ccc2c(c1)C(=O)/C(=C/c1c[nH]c3ccccc13)S2`, the growth is reported as 11.2%. `COc1cc(C2CC(c3ccccc3)=Nc3c(N)nc(N)nc3N2)ccc1Oc1nc(NCCO)nc(N2CCOCC2)n1` (stereo not given) showed a growth of 97.7%. For `COc1ccc(C(=O)COc2ccc(NC(=O)Nc3ccccc3)cc2)cc1`, the growth was 58.2%. `C#C[C@]1(O)CC[C@H]2[C@@H]3CC=C4c5sc(Nc6cc(C)cc(C)n6)nc5CC[C@]4(C)[C@H]3CC[C@@]21C` was tested, and the growth was -79.9% (active). `Cc1ccc(S(=O)(=O)N2CCN(S(=O)(=O)c3oc(-c4ccccc4)nc3C#N)CC2)cc1` was tested, and the growth was 64.1%. For `Cc1ccc(-c2nc(C#N)c(S(=O)(=O)N3CCN(S(C)(=O)=O)CC3)o2)cc1`, the growth was -86.6% (active). With `O=C1NC2C=CC=CC2/C1=C1/SC(=S)N(C2CC(=O)N(c3ccc(Br)cc3)C2=O)C1=O` (stereo not given) the growth was 68.7%. With `O=C(Nc1ccc(OCc2ccc(F)cc2)cc1)Nc1ccc(Cl)c(C(F)(F)F)c1` the growth was -20.8% (active). In the case of `COc1cccc(C(=O)CSc2nc(-c3ccc(OCc4ccccc4)c(OC)c3)c(C#N)c(=O)[nH]2)c1`, the growth is reported as 78.9%. `CCOC(=O)c1ccc(NC(=O)CSC(CC(=O)c2sc(Nc3ccccn3)nc2C)c2ccccc2F)cc1` (stereo not given) was tested, and the growth was -22.7% (active). `O=C(CN1CCN(c2ncnc3c2cnn3-c2ccccc2)CC1)Nc1ccc(Cl)cc1` was tested, and the growth was -83.1% (active). With `CC1(C)CC[C@]2(C(=O)O)CC[C@]3(C)C(=CCC4[C@@]5(C)C[C@@H](O)[C@@H]6OC(c7cccc(F)c7)OC[C@@]6(C)C5CC[C@]43C)C2C1` (stereo not given in full) the growth was 8.76% (active). `COc1cc2oc(-c3cccc(C(=O)Nc4ccc(Cl)cc4)c3)cc(=O)c2c(OCCNC(=O)[C@@H](N)CO)c1OC` was tested, and the growth was -27.9% (active). Compound `Cn1cc(-c2nnc(N)nc2-c2c[nH]c3ccc(F)cc23)c2cc(Br)cnc21` has a growth of 23.8%. `COc1ccc(NCc2cn(-c3ccc(C(=O)O)cc3)nc2-c2ccc(F)cc2)cc1C(F)(F)F` showed a growth of 40.2%. With `Cn1cc(-c2nc(N)nnc2-c2c[nH]c3ccccc23)c2cc(Br)cnc21` the growth was -36.5% (active). `Cc1ccc(COc2ccc(NC(=O)Nc3ccc(Cl)c(C(F)(F)F)c3)cc2)cc1` gave a growth of 44.9%. In the case of `Cn1cc(-c2cc(N)n3nc(-c4cn(C)c5ccccc45)cc3n2)c2cc(F)ccc21`, the growth is reported as -66.3% (active). `O=C(CN1CCN(c2ncnc3c2cnn3-c2ccccc2)CC1)Nc1ccc(Br)cc1` was tested, and the growth was -80.3% (active). For `COc1ccc(OC)c(-n2cc(C#N)c(N)c2C(=O)c2ccc(Cl)cc2Cl)c1`, the growth was 7.18% (active). `Fc1ccc(/C=C/c2nc3ccccc3n3c(-c4ccc(Cl)cc4)nnc23)cc1` was tested, and the growth was -81.7% (active). `COc1cccc(O)c1/C=C1\SCc2cc3c(OC)cccc3[o+]c21` gave a growth of 102%. `CC1[C@H]2[C@H](C[C@H]3[C@@H]4CC=C5c6sc(Nc7cccc(Cl)n7)nc6CC[C@]5(C)[C@H]4CC[C@@]32C)O[C@]12CC[C@@H](C)CO2` (stereo not given in full) showed a growth of 65.8%. For `Cc1ccc2c(c1)C(=O)/C(=C/c1ccc([N+](=O)[O-])cc1)S2`, the growth was 82.5%. For `COc1ccc(C2c3sc4ccc(C)cc4c3Oc3nc(N)nc(N)c32)cc1` (stereo not given), the growth was 57.2%. With `O=[N+]([O-])c1cccc(-c2nnc3c(/C=C/c4ccccc4O)nc4ccccc4n23)c1` the growth was 55.3%. For `Cn1cc(-c2nnc(N)nc2-c2c[nH]c3ccccc23)c2cc(Br)cnc21`, the growth was 15.1%. `Cc1ccc2sc3c(c2c1)Oc1nc[nH]c(=O)c1C3c1cccc(F)c1` (stereo not given) gave a growth of 82.8%. With `O=C1NC(=S)S/C1=C\c1cn(-c2ccccc2)nc1-c1ccc([N+](=O)[O-])cc1` the growth was -4.14% (active). `O=C1S/C(=C\c2ccc([N+](=O)[O-])cc2)C(=O)N1CCN1CCCCC1` showed a growth of 99.7%. In the case of `O=C(Nc1ccc(Oc2ncnc3scc(Nc4n[nH]c(=S)s4)c23)cc1)C1(C(=O)Nc2cccc(C(F)(F)F)c2)CC1`, the growth is reported as 94.1%. For `COc1cc(C2CC(c3ccc(Oc4ccc(Cl)cc4)cc3)=NN2c2nc(-c3ccc(Cl)cc3)c(C#N)c(N3CCOCC3)n2)cc(OC)c1OC` (stereo not given), the growth was 92.4%. `O=C(CC(=O)Nc1ccc(Oc2ncnc3scc(Nc4n[nH]c(=S)s4)c23)cc1)Nc1ccc(Br)cc1` was tested, and the growth was 89.6%. `O=C(c1ccc(F)cc1)C(c1c[nH]c2ccccc12)c1c[nH]c2ccccc12` was tested, and the growth was 50.7%. `Fc1ccc(-c2csc(Nc3cccc(Nc4nc(-c5ccc(F)cc5)cs4)c3)n2)cc1` was tested, and the growth was 6.23% (active). For `CCn1c(SCC(=O)Nc2ccc(-c3nc4ccccc4[nH]3)cc2)nc2ccccc2c1=O`, the growth was -74.2% (active). With `Cc1cc(N=C2NC(=O)S/C2=C\c2ccc(F)cc2)n[nH]1` the growth was -8.95% (active). In the case of `CC(C)(C)c1cc(/C=C2\S/C(=N/c3ncn[nH]3)NC2=O)cc(C(C)(C)C)c1O`, the growth is reported as -23.9% (active). In the case of `COc1ccccc1-n1cc(C#N)c(N)c1C(=O)c1ccc(Cl)cc1Cl`, the growth is reported as -55.6% (active). For `C#C[C@]1(O)CC[C@H]2[C@@H]3CC=C4c5sc(Nc6ccc(N(C)C)cc6)nc5CC[C@]4(C)[C@H]3CC[C@@]21C`, the growth was -57.1% (active).
